Assay outcomes deposited in PubChem BioAssay by several laboratories.
FXIIa inh mix = inhibitors of human coagulation factor XIIa, pooled mixtures; P00748; purified FXIIa, fluorogenic substrate; inhibition, % at 5 µM; 0.2% of 62,000 active;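 also: 0% = enzyme without compound and 100% = no enzyme blank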
hDAT+cocaine = human DAT dopamine uptake with cocaine, either direction; AID 449768; 1.3% of 110,000 active; Q01959; B-score at 10 µM; LLC-PK1 hDAT cells, [14C]-dopamine uptake with cocaine IC80; actives deviate in either direction;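 active = Z score or B-score, a plate-position-corrected score, falls beyond the plate's 99.7% confidence bounds, in either direction; inactive = both scores lie inside the 99.7% bounds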;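 also: scored against the spread of the other compound wells on the same plate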
M1 agonist = M1 muscarinic receptor agonism | CHO-M1 cells, Fluo-4 calcium fluorescence, agonist mode; stronger effect = higher value | B-score at 10 µM | 3% of 64,000 active;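 active = fluorescence rise, raw or as B-score row- and column-corrected plate score, outside the 99.7% band of its plate's samples, either direction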
M1 antagonist = antagonists of rat M1 muscarinic receptor. CHO-M1 cells, Fluo-4 calcium, ACh EC80 antagonist mode; stronger effect = lower value. B-score at 10 µM. P08482. 3.4% of 64,000 active. AID 628;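 active = calcium fluorescence response, raw or row-and-column corrected B-score, differing from the plate sample mean either way at a set confidence level, mostly lower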
FXIa mix inh = blocks human factor XIa in pooled compound mixtures; P03951; purified FXIa, fluorogenic substrate; inhibition, % at 5 µM; AID 680; 0.19% of 62,000 active;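 also: each value is inhibition by a whole ten-compound pool holding the compound; 0% = enzyme with no mixture and 100% = wells lacking enzyme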
Target sequence (P03951 19-387 limits assumed): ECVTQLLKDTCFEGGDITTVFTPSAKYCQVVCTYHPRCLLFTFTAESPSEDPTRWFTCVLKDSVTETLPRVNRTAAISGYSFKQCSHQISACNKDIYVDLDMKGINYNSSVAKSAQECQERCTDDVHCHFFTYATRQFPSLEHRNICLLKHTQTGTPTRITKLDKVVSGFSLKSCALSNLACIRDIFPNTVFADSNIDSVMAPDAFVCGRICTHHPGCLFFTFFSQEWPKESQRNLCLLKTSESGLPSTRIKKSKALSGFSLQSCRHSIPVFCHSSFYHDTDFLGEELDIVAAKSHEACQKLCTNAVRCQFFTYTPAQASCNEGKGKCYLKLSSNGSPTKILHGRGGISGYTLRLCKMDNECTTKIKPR
Target sequence (P03951 388-625 limits assumed): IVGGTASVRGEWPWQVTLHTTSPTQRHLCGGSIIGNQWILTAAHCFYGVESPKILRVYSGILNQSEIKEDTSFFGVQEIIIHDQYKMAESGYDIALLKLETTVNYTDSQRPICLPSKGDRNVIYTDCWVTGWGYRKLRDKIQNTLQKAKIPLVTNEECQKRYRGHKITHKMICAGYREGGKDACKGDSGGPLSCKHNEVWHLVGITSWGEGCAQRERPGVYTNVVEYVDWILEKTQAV
D1 mod = D1 dopamine receptor (human) allosteric modulation | P21728 | HEK293 D1, CRE-luciferase, dopamine EC30 potentiation; actives deviate in either direction | B-score at 10 µM | 5.9% of 58,000 active | AID 641;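 active = luminescence count or its row- and column-corrected plate score outside the 99.7% band of the plate's sample wells, on either side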
Starred values were filed as active, the others as inactive; . = no result given. Hits are enriched below; roughly 7.4% of the tested compounds scored in any of these assays. Rule as the data show it, unless noted: active = inhibition above about 20% (passing the limit was not always enough); inactive = the rest.

SMILES	FXIIa inh mix	hDAT+cocaine	M1 agonist	M1 antagonist	FXIa mix inh	D1 mod
CCC1C2CN(C(C)=O)CC=C2C(C#N)=C(N)C1(C#N)C#N (stereo not given)	-3.2	0.068	-0.489	-0.24	8.9	-0.881
COCCN1C(=O)c2ccccc2C(C(=O)NCCCN2CCCC2)C1c1c[nH]c2ccccc12 (stereo not given)	7.6	0.00107	-0.0226	0.309	37.0*	0.562
C=C(C)Cn1c(N2CC(C)CC(C)C2)nc2c1c(=O)[nH]c(=O)n2C (stereo not given)	-1.6	0.891	1.17	0.359	7.5	6.96*
CCN1C(=O)c2cccc3c(NC(=O)c4ccc(S(=O)(=O)N(C)C)cc4)ccc1c23	-3.2	0.0624	0.236	-1.08	0.3	0.521
CC(c1ccco1)N(C(=O)COc1ccc(Cl)cc1Cl)c1ccccn1 (stereo not given)	1.7	-0.439	1.56	-1.76	1.1	-7.27*
CC(NC(=O)Cc1ccsc1)c1ccc(S(N)(=O)=O)cc1 (stereo not given)	1.9	-0.141	0.113	0.718	0.4	.
Nn1cnnc1SCC(=O)Nc1ccc(C2CCCCC2)cc1	12.9	1.28*	-1.01	0.0964	-0.3	-4.29*
O=C(COc1nnnc2ccccc12)N1CCCc2ccccc21	4.4	-0.183	-0.072	-0.274	-4.4	0.00362
COc1ccc(N2CCCn3c2nc2c3c(=O)n(CCc3ccccc3)c(=O)n2C)cc1	2.7	-1.3	0.078	-0.155	4.9	-2.78*
CCOC(=O)c1c(C)[nH]c(C(=O)COC(=O)C2CC2C)c1C (stereo not given)	6.1	0.0633	-0.45	0.00548	27.3*	-1.29
CCOC(=O)c1c(NC(=O)COC)sc2c1CCCC2	-4.7	0.646	0	-0.111	2.4	2.18
CCCN(CCC)c1ncnc2nc[nH]c12	-6.0	0.685	0.268	-0.149	-2.7	-0.87
Cn1c(SCC(=O)Nc2cc(=O)n(C)c(=O)n2C)nnc1C12CC3CC(CC(C3)C1)C2	1.5	.	-0.365	-1.04	5.0	.
CCOCc1nnc(NC(=O)c2cccs2)s1	2.7	-0.00119	0.947	2.09*	9.3	-0.221
CSc1nc2ccc(S(=O)(=O)N3CCCCC3)cc2s1	.	-0.108	.	.	.	.
O=S(=O)(N1CCOCC1)n1c(Cc2ccccc2)nc2ccccc21	-1.3	0.124	0.17	0.616	2.8	4.45*
O=C(NCS(=O)(=O)c1ccccc1)c1ccccc1	1.9	-0.0775	-0.843	0.949	11.1	-0.307
COc1ccc2ccccc2c1CN1CCN(C)CC1	-4.7	0.0416	-1.89	-0.365	-4.5	-2.44*
CC1=C(C#N)C(NC(=O)C(C)(C)C)(C(F)(F)F)C(=O)N1 (stereo not given)	.	0.554	.	.	.	.
CCOc1cc(C2C(C(=O)c3ccc(C)o3)=C(O)C(=O)N2CCc2ccccc2)ccc1O (stereo not given)	4.8	-4.62*	0.294	-0.217	6.2	-0.0871
COc1cc2cc(CN(C(=O)Nc3ccccc3)C3CCCC3)c(=O)[nH]c2cc1OC	4.4	3.29*	0.0537	0.389	10.3	-0.793
CCCCNC(=O)C1CCN(C/C(C)=C/c2ccccc2)CC1	.	-1.41	.	.	.	.
CC1CCN(c2nc3ccccc3nc2C(C#N)S(=O)(=O)c2ccccc2)CC1 (stereo not given)	-15.2	.	3.8*	0.516	4.4	.
CCCCc1nnc(NC(=O)C(C)Sc2nc(C)cc(=O)[nH]2)s1 (stereo not given)	.	-0.184	.	.	.	.
N#Cc1ccc(C(=O)NCC(c2ccco2)N2CCCCC2)cc1 (stereo not given)	.	2.05*	.	.	.	.
SMILES	FXIIa inh mix	hDAT+cocaine	M1 agonist	M1 antagonist	FXIa mix inh	D1 mod
O=c1oc2c(CN3CCCCC3)c(O)ccc2cc1-c1nc2ccccc2[nH]1	9.8	.	182*	-18.3*	-7.8	-0.402
CN(C)C(CNC(=O)CCCc1c[nH]c2ccccc12)c1ccco1 (stereo not given)	6.3	-0.245	-0.0703	-0.437	3.2	-0.0554
CCCC(=O)N1CCN(c2ccc(NC(=O)c3ccccc3)cc2)CC1	-0.5	1.7	-0.422	-3	9.8	0.123
CCOC(=O)c1c(C)[nH]c(C)c1C(=O)COC(=O)c1cccc(S(=O)(=O)NC)c1	-0.7	-0.678	1.19	0.322	1.8	.
CCOc1ccc(-n2c(SCC(=O)Nc3nccs3)nc3c(c2=O)SCC3)cc1	4.8	1.86	-0.106	-0.828	1.6	-0.00127
CCCCN1C(=S)NC[C@@H]1Cc1ccccc1	.	-1.03	.	.	.	.
CC(=O)Nc1ccc(S(=O)(=O)NCCC(=O)OCCN2C(=O)c3ccccc3C2=O)cc1	-25.2	0.416	0.7	-0.827	4.9	-0.18
COc1ccc(OC)c(S(=O)(=O)NCc2csc(-c3ccccc3)n2)c1	.	2.43*	-0.0347	0.754	.	-0.211
C=CCn1c(SCC#N)nc2ccccc2c1=O	0.3	-0.263	-0.394	-0.0805	3.6	-0.334
Cc1cc(C)cc(NC(=O)CSc2nnc(Cc3cccn3C)n2-c2ccc(F)cc2)c1	-23.0	2.59*	0.678	0.584	-4.2	0.155
CC(=O)Nc1ccc(-c2nc3c(C)cccc3[nH]2)cc1	.	-8.11*	0.195	0.0769	.	-1.24
COC(=O)c1sccc1NC(=O)c1cc(OC)cc(OC)c1	.	-8.01*	.	.	.	.
O=C(/C=N/O)NCCN1CCCCC1	12.2	-0.146	0.223	-0.0203	-3.2	0.279
O=C(O)C1C2C=CC(C2)C1C(=O)NCc1ccccn1 (stereo not given)	7.2	1.65	0.697	2.66*	6.6	-0.662
CC1CN(c2ccc(Oc3ccccc3)cc2)c2nc3c(c(=O)n(CC(N)=O)c(=O)n3C)n2C1 (stereo not given)	-5.0	0.0318	0.187	-0.134	0.1	0.0962
CCOC(=O)c1c(NC(=O)c2cccs2)sc2c1CC(C)(C)OC2	-20.4	-2.23	0	0.0709	21.3*	1.05
Cc1ccnc(NS(=O)(=O)c2ccc(NC(=O)C34CC5CC(C)(CC(C)(C5)C3)C4)cc2)n1	.	2.77*	.	.	.	.
CC(C)Cc1nc2oc3c(NCc4cccnc4)ncnc3c2c2c1CCC2	8.4	0.712	0.512	-0.178	-1.5	4.78*
COc1ccc(NC(=O)CN2CCC(C)CC2)c([N+](=O)[O-])c1	.	0.999	.	.	.	.
CCN(CC)S(=O)(=O)c1cccc(C(=O)NC(C(=O)Nc2nnc(C)s2)C(C)C)c1 (stereo not given)	.	0.866	.	.	.	.
COc1ccc(NC2=NCC(=O)N2Cc2cccs2)cc1	.	-0.282	.	.	.	.
O=C(N/N=C/C=C\c1ccco1)c1cccnc1	.	-0.0186	.	.	.	.
CCOc1cccc(-c2nnc3sc(C4CCCCC4)nn23)c1	.	1.87	-0.161	-0.919	.	.
O=C(Nc1nc2ccccc2[nH]1)c1ccc(F)cc1	-2.2	-0.698	0.0377	-0.0192	2.8	-6.41*
COc1ccc(OC)c(-c2cc(C(=O)N3CCc4ccccc4C3)no2)c1	0.6	2.89*	-0.7	1.36	4.7	0.0208
SMILES	FXIIa inh mix	hDAT+cocaine	M1 agonist	M1 antagonist	FXIa mix inh	D1 mod
Cc1csc(NC(=O)c2cc3c(s2)CCCC3)n1	.	3.22*	.	.	.	.
O=c1cc(N2CCc3ccccc3C2)[nH]c(=O)n1C1CCCCC1	35.0*	-0.205	-0.0481	1.21	2.5	-0.622
CC(=Nc1ccccc1)Nc1ccccc1	4.6	-1.77	1.04	-0.686	9.6	0.717
O=S(=O)(c1ccc(Cl)cc1)N1CCn2c1nc1ccccc12	.	0.532	.	.	.	.
CCC(=O)Nc1cc2nn(-c3ccccc3)nc2cc1Cl	2.5	0.888	-0.906	-1.25	-2.0	-5.39*
O=C(NCCCN1CCN(c2cccc(Cl)c2)CC1)c1ccc(N2CCCC2=O)cc1	12.0	-0.388	0.695	-0.00491	6.4	.
